Records with an inconclusive call do not appear. Active and inactive are the calls of the source. The call rests on the fitted dose curve; in most records, active means well fitted inhibition curve with a large enough effect; inconclusive means small, poorly fitted or top-dose-only effect; inactive means no such curve, though single readings can be large or run the other way.
These compounds were tested against Rap guanine nucleotide exchange factor 3 (Homo sapiens) (UniProt O95398) (assay: Confirmatory qHTS for antagonist of cAMP-regulated guanine nucleotide exchange factor 3 (EPAC1) (AID 1645880; further: nearly all actives have a fitted effect of over 55% in size;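 on activity, negative = inhibition: plate controls were DMSO only for no effect and full effect of the ATA control for full effect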)). Conditions: EPAC1 Rap1B-BODIPY-GDP exchange, fluorescence; activity, negative = inhibition: at 115 µM (top of the series).
Sequence of Rap guanine nucleotide exchange factor 3 (Homo sapiens) (O95398 whole entry, looked up): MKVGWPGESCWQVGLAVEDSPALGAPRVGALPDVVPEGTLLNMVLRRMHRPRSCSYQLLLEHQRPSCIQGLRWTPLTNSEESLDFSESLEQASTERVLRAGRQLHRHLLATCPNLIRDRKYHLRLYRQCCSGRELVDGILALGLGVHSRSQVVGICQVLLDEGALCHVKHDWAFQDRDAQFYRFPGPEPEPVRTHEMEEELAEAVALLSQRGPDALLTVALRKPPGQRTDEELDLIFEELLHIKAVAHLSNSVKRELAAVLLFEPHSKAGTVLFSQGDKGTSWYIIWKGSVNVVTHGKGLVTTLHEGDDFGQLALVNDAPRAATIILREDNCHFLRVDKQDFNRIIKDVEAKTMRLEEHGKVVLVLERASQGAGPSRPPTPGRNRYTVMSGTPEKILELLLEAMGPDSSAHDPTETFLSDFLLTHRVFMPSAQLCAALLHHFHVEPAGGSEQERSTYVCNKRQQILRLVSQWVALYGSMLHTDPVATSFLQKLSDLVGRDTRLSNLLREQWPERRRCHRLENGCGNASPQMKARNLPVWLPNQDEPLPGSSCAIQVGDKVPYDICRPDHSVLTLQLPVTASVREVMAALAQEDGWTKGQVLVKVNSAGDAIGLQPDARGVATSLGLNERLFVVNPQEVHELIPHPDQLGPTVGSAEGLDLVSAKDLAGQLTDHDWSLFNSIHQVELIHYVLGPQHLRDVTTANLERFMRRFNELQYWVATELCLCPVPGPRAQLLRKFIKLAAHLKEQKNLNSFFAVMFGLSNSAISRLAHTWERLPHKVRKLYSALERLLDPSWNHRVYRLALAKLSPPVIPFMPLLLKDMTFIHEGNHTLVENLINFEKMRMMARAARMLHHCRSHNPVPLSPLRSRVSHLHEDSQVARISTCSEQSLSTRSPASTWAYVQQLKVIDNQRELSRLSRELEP
Procedure, shortened: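 Released BODIPY-GDP fluoresces less than Rap1-bound BODIPY-GDP; the signal is followed at 480/540 nm at 5-min intervals over 30 min, after 5 min at room temperature. Reactions contain 100 nM EPAC1, 250 nM RAP1B-BODIPY-GDP and 50 uM GDP; results are normalized to ATA and DMSO.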
Potency means the concentration at half of the fitted maximal effect.

Row | Compound | activity, negative = inhibition | Potency
1 | C#CCOc1nc(C)cc(C)c1S(=O)(=O)c1ccccc1C | -29.6% (inactive) | 
2 | COCCN(CCOC)Cc1cc(=O)oc2cc(C)c(Cl)cc12 | -25.5% (inactive) | 
3 | O=C(O)CN1C(=O)/C(=C\c2cc(Br)ccc2OCc2ccc([N+](=O)[O-])cc2)SC1=S |  | 30.1 µM (active)
4 | CC(C)(C)c1ccc(OCC(=O)Nc2ccc(C(=O)Nc3ccccc3C(=O)O)cc2)cc1 |  | 75.7 µM (active)
5 | CCOC(=O)c1cc2c(ccn2C)n1Cc1ccccc1Cl | -16.1% (inactive) | 
6 | O=C(CN1CCCCCC1)Nc1ccccc1Oc1ccccc1 | -25.5% (inactive) | 
7 | COC(=O)C1=CN(Cc2cccs2)C=C(C(=O)OC)C1c1cccc(Cl)c1 | -17.8% (inactive) | 
8 | O=S(=O)(Nc1ccc(C(O)(C(F)(F)F)C(F)(F)F)cc1)c1ccc(Cl)c2nonc12 |  | 42.6 µM (active)
9 | Cc1cc(/C=C2\SC(=S)NC2=O)c(C)n1-c1ccc(O)cc1 |  | 84.9 µM (active)
10 | COc1cc(/C=C2\SC(=Nc3ccc(Cl)c(C(=O)O)c3)NC2=O)c(Br)c(Br)c1O |  | 2.82 µM (active)
11 | COc1ccc(C(=O)n2c(-c3ccco3)nc3ccccc32)cc1 | -28.9% (inactive) | 
12 | O=C(N/N=C/c1ccccc1O)c1ccc2c(c1)OCO2 | -18.8% (inactive) | 
13 | Cc1cc(C)n(Cc2ccc(C(=O)N/N=C/c3ccc(-c4ccc([N+](=O)[O-])cc4)o3)o2)n1 |  | 47.8 µM (active)
14 | CC(C(=O)Nc1ccc(O)c(C(=O)O)c1)N1C(=O)/C(=C/c2cccs2)SC1=S (stereo unspecified) |  | 37.9 µM (active)
15 | COc1ccc(OC)c(NC2c3ccccc3C(=O)N2c2cccnc2)c1 (stereo unspecified) | -13.3% (inactive) | 
16 | O=C(NN1C(=O)/C(=C/c2ccc(O)c([N+](=O)[O-])c2)SC1=S)c1ccccc1Cl |  | 84.9 µM (active)
